Assay outcomes from PubChem.
Shown are actives, neighbours in structure and some others; about 27% of the full set was active somewhere.
CYP2C9 act – increases human cytochrome P450 2C9 activity; P11712; recombinant CYP2C9, luciferin-H conversion, luminescence; hits give high values; factor 1 = untreated enzyme, 0 = blocked; activation factor at 5 µM; 1.4% of 96,000 active;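 active = activation factor of 2 or more for CYP2C9 at a 5 µM dose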;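 also: 0 = sulfaphenazole-blocked wells and 1 = vehicle-only wells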
CYP2C19 activ – increases human CYP2C19 enzyme activity; AID 1025; P33261; recombinant CYP2C19, luciferin-H EGE luminescence; hits give high values; 0 = fully inhibited enzyme, 1 = untreated enzyme; activation factor at 5 µM; 96,000 tested, under 10 active;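 active = activation factor of at least 2 at 5 µM in the primary screen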;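 also: 0 = wells with 2.5 mM tranylcypromine and 1 = vehicle-only wells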
Target sequence (P33261 whole entry, looked up): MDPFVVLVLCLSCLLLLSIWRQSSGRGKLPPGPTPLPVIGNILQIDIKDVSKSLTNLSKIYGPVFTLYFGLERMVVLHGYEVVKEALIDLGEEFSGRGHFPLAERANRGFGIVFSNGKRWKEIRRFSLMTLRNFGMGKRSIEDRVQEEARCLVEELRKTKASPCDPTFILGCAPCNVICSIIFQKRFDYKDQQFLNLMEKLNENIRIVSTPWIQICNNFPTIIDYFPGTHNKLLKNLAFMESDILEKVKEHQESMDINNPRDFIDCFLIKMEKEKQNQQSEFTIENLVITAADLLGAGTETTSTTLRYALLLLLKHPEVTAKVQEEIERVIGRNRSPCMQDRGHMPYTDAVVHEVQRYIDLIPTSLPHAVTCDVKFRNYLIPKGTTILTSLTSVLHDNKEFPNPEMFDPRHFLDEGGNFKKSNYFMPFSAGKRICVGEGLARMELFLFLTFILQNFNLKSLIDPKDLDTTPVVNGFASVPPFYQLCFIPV
CYP2C19 inh – blocks human cytochrome P450 2C19 | P33261 | 21% of 96,000 active | inhibition, % at 5 µM | CYP2C19 Supersomes, luciferin-H EGE luminescence, 30 min;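 active = CYP2C19 inhibition above a set limit at 5 µM in the primary screen, cut at about 50% in these data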;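 also: plate controls were negative control wells for no effect and 2.5 mM tranylcypromine positive control for full effect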
CYP2C9 inh – blocks human cytochrome P450 2C9; P11712; CYP2C9 Supersomes, luciferin-H conversion, luminescence; inhibition, % at 5 µM; 20% of 96,000 active;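 active = blocking of liver enzyme CYP2C9 beyond about 50% at 5 µM, limit read from the data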
Cav3 T inh – inhibitors of human Cav3.2 T-type calcium channel. O95180. Cav3.2-expressing cells, Fluo-4 calcium fluorescence FDSS; hits give low values. B-score at 10 µM. 4% of 100,000 active. AID 449739;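 active = single-dose well whose peak fluorescence ratio is a statistical outlier from its plate by either plate-standardised score or position-corrected B-score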
Active calls of the source: *; x = no result shown.

SMILES | CYP2C9 act | CYP2C19 activ | CYP2C19 inh | CYP2C9 inh | Cav3 T inh
CCCCCn1nc(-c2ccccc2)c2nc3ccccc3nc21 | x | x | x | x | -7.3*
O=C(CSc1ncc(-c2ccc(F)cc2)n1Cc1ccco1)Nc1nccs1 | 0.9 | 0.9 | 8 | 9 | -0.2
c1ccc(CSc2nncn2-c2ccccn2)cc1 | 0.8 | 0.1 | 88* | 19 | 0.02
CCOc1ccccc1NC(=O)NC1CC2CCCC(C1)N2Cc1nnnn1CCc1ccccc1 (stereo unspecified) | 0.4 | 0.2 | 78* | 61* | x
CCOc1cc2c3c(c1)C1(C(=O)N3C(C)(C)C=C2C)C(C#N)=C(N)Oc2cc(O)ccc21 (stereo unspecified) | 0.4 | 0.7 | 35 | 56* | -5.6*
O=C1c2c(O)cc(O)cc2O[C@H](c2ccc(O)c(O)c2)[C@@H]1O | x | x | x | x | 0.61
COc1ccccc1/C=N/NC(=Nc1ccc(C)cc1)c1nc2ccccc2s1 | 1 | 1 | -1 | 1 | -0.6
CN(C(=O)c1cccs1)c1ccccc1C(=O)O | 1.2 | 1.2 | -15 | -16 | 0.83
COc1cc(CN(C)Cc2ccccc2)cc(OC)c1O | 0.7 | 0.3 | 65* | 28 | 0.54
Cc1ccc2cc(CN(CCCO)S(=O)(=O)c3cccc4nsnc34)c(=O)[nH]c2c1C | 0 | 0.6 | 42 | 100* | 0.96
O=CN1CCN(C(C(=O)NC2CCCC2)c2ccc(Cl)cc2)CC1 (stereo unspecified) | 1 | 0.8 | 25 | -4 | 0.51
O=S(=O)(c1ccccc1)n1nc(-c2ccccc2)nc1NCc1ccco1 | 0.6 | 0.7 | 29 | 40 | -4.5*
COC(=O)c1ccc(Cl)c(NC(=O)CN(c2ccc(OC)cc2)S(=O)(=O)c2ccccc2)c1 | x | x | x | x | -1.1
Cc1nc2nc(Cc3ccccc3)[nH]n2c(=O)c1Cc1ccccc1 | 1 | 1.1 | -13 | -1 | -0.5
COCCNC(=O)COc1ccccc1Cl | 1 | 0.7 | 27 | -5 | 0.38
O=P(Cc1ccccn1)(c1ccccc1)c1ccccc1 | 0.9 | 1 | -4 | 6 | -5
Cc1c(Cl)cccc1NC(=O)CSc1ncnc2c1cnn2CCc1ccccc1 | 0.1 | 0.4 | 63* | 89* | -0.72
COc1cccc(Nc2c(F)c(F)c(F)c(F)c2C(=O)O)c1 | 0.4 | 0.9 | 9 | 61* | 0.045
O=C(Nc1nccs1)c1ccc(Cl)c(S(=O)(=O)N2CCOCC2)c1 | 0.7 | 0.8 | 18 | 25 | -1.3
CCOC(=O)c1c(NC(=O)CSc2nnc(-c3cccc(C)c3)n2CC)sc(C(C)=O)c1C | 0.1 | 0.5 | 45 | 94* | -3.9
O=C(OCCN=C1NS(=O)(=O)c2ccccc21)c1cccnc1 | 0.8 | 0.9 | 12 | 16 | 0.27
O=C(CSc1nnc(CNC(=O)c2cccs2)o1)Nc1cccc(C(F)(F)F)c1 | 0.8 | 0.8 | 25 | 22 | -5.5*
CC(c1nnc(SCC(=O)NC(=O)NCc2ccco2)n1-c1ccc(Cl)cc1)N(C)C (stereo unspecified) | 0.8 | 0.8 | 17 | 21 | 0.2
CCSc1nnc(NC(=O)C(C)(C(F)(F)F)C(F)(F)F)s1 | 0.2 | 1.1 | -6 | 75* | -3.2
O=C(c1ccc2ncsc2c1)N1CCN(c2ccc(O)cc2)CC1 | 0.8 | 0.9 | 6 | 16 | 0.72
SMILES | CYP2C9 act | CYP2C19 activ | CYP2C19 inh | CYP2C9 inh | Cav3 T inh
O=C1NC(NS(=O)(=O)c2ccccc2)(C(F)(F)F)C(=O)N1Cc1cccnc1 (stereo unspecified) | 0.3 | 1 | 3 | 67* | 0.061
Cc1nc(NCCNC(=O)c2ccco2)c2c(C)c(C)sc2n1 | 0.7 | 0.9 | 6 | 29 | 2.5
COC(=O)c1nonc1NCn1nnc2ccccc21 | 1.1 | 0.7 | 28 | -9 | 1.4
COc1cccc(-c2nc3n(n2)C(c2cccs2)C(C(=O)Nc2cccnc2)=C(C)N3)c1 (stereo unspecified) | 0 | 0.2 | 77* | 99* | -1.1
CCOC(=O)c1ccccc1NS(=O)(=O)c1ccc(S(=O)(=O)N2CCCC2)cc1 | 0.1 | 0 | 97* | 91* | -0.63
O=C(OCc1ccccc1)C1=[N+]([O-])OC(C(=O)OCc2ccccc2)C1c1c[nH]c2ccccc12 (stereo unspecified) | 0 | 0.2 | 84* | 96* | -1.7
COc1ccc(CCNC(=S)Nc2cc(C)cc(C)c2)cc1 | 1.4 | 0.4 | 62* | -44 | -1.4
Cc1ccc(C)c(-c2cc(C(=O)Nc3sc(C)c(C)c3C(N)=O)c3ccccc3n2)c1 | 0 | 0.6 | 41 | 96* | -0.79
COc1ccc(OC)c(NC(=O)Cn2cc(C(=O)c3ccco3)c3ccccc32)c1 | 0 | 0 | 96* | 98* | -2.1
O=C(CCn1nnc2ccccc21)Nc1nnc(-c2ccccc2F)s1 | 0.4 | 0.8 | 20 | 56* | -0.11
CCOc1ccc(-c2noc(CCC(N)=O)n2)cc1OCC | 1.1 | 1.1 | -11 | -10 | 0.011
